Measured values reported in the supplement of paper PMC8371130.
Counter-ions that a name gives are not always drawn.

Test system: HL-1
Experiment: relative cell viability (CellTiter-Glo) vs DMSO control (% of DMSO control); higher = more viable cells
How it was run: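 HL-1 mouse atrial cardiomyocytes were plated in 384-well plates at 1000 cells per well together with compounds at 40, 200, 1000 or 5000 nM in 0.01% DMSO. One day later, cells went to a hypoxic workstation (1% O2) for 48 h, then were reoxygenated for 24 h in a normal incubator, or stayed in normoxia for the same time. Cell viability was read by CellTiter-Glo luminescence and normalised to vehicle-treated control cells.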

[1] = oxygen condition: hypoxia 48 h (1% O2) + reoxygenation 24 h, 40 nM
[2] = oxygen condition: hypoxia 48 h (1% O2) + reoxygenation 24 h, 200 nM
[3] = oxygen condition: hypoxia 48 h (1% O2) + reoxygenation 24 h, 1000 nM
[4] = oxygen condition: hypoxia 48 h (1% O2) + reoxygenation 24 h, 5000 nM
[5] = oxygen condition: normoxia 72 h, 40 nM
[6] = oxygen condition: normoxia 72 h, 200 nM
[7] = oxygen condition: normoxia 72 h, 1000 nM
[8] = oxygen condition: normoxia 72 h, 5000 nM

SMILES | relative cell viability [1] | relative cell viability [2] | relative cell viability [3] | relative cell viability [4] | relative cell viability [5] | relative cell viability [6] | relative cell viability [7] | relative cell viability [8]
CCc1ccc(CCOc2ccc(CC3SC(=O)NC3=O)cc2)nc1 (stereo not drawn) [Pioglitazone] | 109 | 110 | 114 | 116 | 104 | 107 | 117 | 120
O=C1CCc2ccc(OCCCCN3CCN(c4cccc(Cl)c4Cl)CC3)cc2N1 [Aripiprazole] | 98.7 | 104 | 97 | 97.8 | 99 | 99.7 | 98.7 | 99.9
O=C(O)c1cc(=O)c2ccccc2o1 [Chromocarb] | 103 | 105 | 109 | 110 | 111 | 103 | 107 | 115
CC[C@]1(O)C[C@@H]2CN(CCc3c([nH]c4ccccc34)[C@@](C(=O)OC)(c3cc4c(cc3OC)N(C)[C@H]3[C@@](O)(C(=O)OC)[C@H](OC(C)=O)[C@]5(CC)C=CCN6CC[C@]43[C@@H]65)C2)C1 [Vinblastine] | 35.3 | 41.6 | 43.5 | 37.2 | 28 | 32.3 | 36 | 35.9
CCCCc1nc(Cl)c(CO)n1Cc1ccc(-c2ccccc2-c2nnn[nH]2)cc1 [Losartan potassium] | 111 | 107 | 114 | 108 | 103 | 108 | 108 | 110
CC1Cc2ccccc2N1NC(=O)c1ccc(Cl)c(S(N)(=O)=O)c1 (stereo not drawn) [Indapamide] | 106 | 104 | 110 | 114 | 105 | 102 | 106 | 121
CCOC(=O)C1=C(C)NC(C)=C(C(=O)OC)C1c1cccc([N+](=O)[O-])c1 (stereo not drawn) [Nitrendipine] | 95.9 | 106 | 98.1 | 107 | 107 | 103 | 104 | 111
O=C(CCCCCCC(=O)Nc1ccccc1)NO [Vorinostat] | 101 | 105 | 85 | 27.2 | 103 | 101 | 90.1 | 14.6
Cc1c(N(C)C)c(=O)n(-c2ccccc2)n1C [Amidopyrine] | 107 | 111 | 109 | 114 | 107 | 105 | 110 | 118
CNC[C@H](O)c1cccc(O)c1 [Phenylephrine HCl] | 110 | 108 | 102 | 109 | 110 | 108 | 117 | 118
CN1CCCCC1CCN1c2ccccc2Sc2ccc([S+](C)[O-])cc21 (stereo not drawn) [Mesoridazine Besylate] | 108 | 106 | 105 | 113 | 97 | 102 | 117 | 115
CCC[C@@H]1C[C@@H](C(=O)N[C@@H]([C@H]2O[C@H](SC)[C@H](O)[C@@H](O)[C@H]2O)[C@@H](C)O)N(C)C1 [Lincomycin hydrochloride] | 93.1 | 103 | 103 | 103 | 99 | 98.3 | 100 | 97
CCCCc1oc2ccccc2c1C(=O)c1cc(I)c(OCCN(CC)CC)c(I)c1 [Amiodarone HCl] | 99.8 | 95.4 | 103 | 110 | 102 | 110 | 106 | 116
CCOC(=O)[C@H](CCc1ccccc1)N[C@@H](C)C(=O)N1Cc2cc(OC)c(OC)cc2C[C@H]1C(=O)O [Moexipril HCl] | 105 | 102 | 107 | 67.2 | 100 | 98.2 | 90.7 | 64.1
CC(C)NCC(O)c1ccc(NS(C)(=O)=O)cc1 (stereo not drawn) [Sotalol] | 100 | 98.9 | 93 | 99.8 | 96.9 | 94.1 | 98.4 | 104
CCN(CC)CCOC(=O)c1ccc(N)cc1 [Procaine] | 100 | 102 | 109 | 108 | 105 | 104 | 105 | 110
